Outcome and Potency data for 30 molecules are collected here from PubChem BioAssay (NCATS).

In assay [1] the target is Mitogen-activated protein kinase 10 (Mus musculus) (UniProt Q61831). The assay can be described thus: JNK3 AlphaScreen Assay (AID 530; active = well fitted curve in either direction with a large enough effect, not every such curve was filed as active;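 also: kinase came from lysate of stimulated human HepG2 cells; signal reports phosphorylation of biotinylated GST-cJun 1-79 at Ser73 with 10 µM ATP; series mostly up to about 57 µM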). An outline of the steps: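 Biotinylated GST-cJun(1-79) served as substrate for JNK3 in HepG2 lysates stimulated with IL-1beta and TNF-alpha. ATP was 10 uM final, pH 7.6. Ser73 phosphorylation was quantified by AlphaScreen (680 nm excitation).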
For orientation: Alpha assays give light when donor and acceptor beads are brought close together.

For assay [2], the target named is Cytochrome P450 3A4 (Homo sapiens) (UniProt P08684). The assay can be described thus: qHTS Assay for Activators of Cytochrome P450 3A4 (AID 885). Also: nearly all actives have a fitted effect of over 65% in size. An outline of the steps:
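Activators are scored by enhanced luminescence from CYP3A4 conversion of luciferin-PPXE (25uM, equal to KM) to luciferin, after 60 min at RT with an NADPH-regenerating system.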
A general note: Quantitative high-throughput screening tests each substance at several concentrations.

Assay [3] has as its target Calcium and integrin-binding protein 1 (Homo sapiens) (UniProt Q99828). The assay can be described thus: Primary qHTS for Identification of Calcium Integrin Binding Protein 1 (CIB1) Competitor (AID 1508620).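 Also: GST tagged CIB1 binding a fluorescein labelled alphaIIb integrin peptide tracer; top concentration of the series differs between compounds.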 In short, it runs like this:
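Fluorescence polarization competition: CIB1-GST (1 uM final) preincubated with compound 15 min at room temperature, then FITC-labeled alphaIIb peptide (100 nM final) added for another 15 min. Polarization read at Ex 480/Em 540.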

The nature of assay [4]: qHTS for Inhibitors of Ubiquitin-specific Protease USP2a Using CHOP2 as the Reporter: K633 Counterscreen (AID 652168). Also: series mostly up to about 57 µM. An outline of the steps:
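Detection-system control: fluorescence of K48-linked DiUb-4IQF substrate (100 nM as added) tracked over time, Ex 525/Em 598, with pinned compounds and no enzyme, in pH 8 Tris buffer containing beta-mercaptoethanol and 0.05% Chaps.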

The nature of assay [5]: qHTS for Inhibitors of Ubiquitin-specific Protease USP2a Using CHOP2 as the Reporter: Cytotox Assay (AID 652170). Also: nearly all actives have a fitted effect of over 70% in size. Also: potency is read from the fitted curve at half-maximal effect. An outline of the steps: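 Cytotoxicity read as ATP luminescence (CellTiter-Glo) after 72 hr compound treatment at 37 deg C. Cells: HCT116, 600/well in DMEM plus 10% FBS. Normalization between DMSO-treated cells and cell-free wells.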
The target of assay [6] is Ubiquitin carboxyl-terminal hydrolase 2 (Homo sapiens) (UniProt O75604). Description: qHTS for Inhibitors of Ubiquitin-specific Protease USP2a Using CHOP2 as the Reporter: K484 Substrate (AID 652173).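 Also: cleavage of internally quenched K48 di-ubiquitin substrate measured as rising fluorescence over time; nearly all actives have a fitted effect of over 70% in size.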 Also: potency is read from the fitted curve at half-maximal effect. In short, it runs like this: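 Kinetic fluorescence (Ex 525/Em 598) tracked cleavage of an internally quenched K48 di-ubiquitin substrate, added as a 100 nM solution. The enzyme was added as a 5 nM USP2 solution before compound pinning, with no-enzyme controls. Buffer: Tris pH 8, beta-mercaptoethanol, CHAPS.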
Chain of Ubiquitin carboxyl-terminal hydrolase 2 (Homo sapiens) (O75604 whole entry, looked up): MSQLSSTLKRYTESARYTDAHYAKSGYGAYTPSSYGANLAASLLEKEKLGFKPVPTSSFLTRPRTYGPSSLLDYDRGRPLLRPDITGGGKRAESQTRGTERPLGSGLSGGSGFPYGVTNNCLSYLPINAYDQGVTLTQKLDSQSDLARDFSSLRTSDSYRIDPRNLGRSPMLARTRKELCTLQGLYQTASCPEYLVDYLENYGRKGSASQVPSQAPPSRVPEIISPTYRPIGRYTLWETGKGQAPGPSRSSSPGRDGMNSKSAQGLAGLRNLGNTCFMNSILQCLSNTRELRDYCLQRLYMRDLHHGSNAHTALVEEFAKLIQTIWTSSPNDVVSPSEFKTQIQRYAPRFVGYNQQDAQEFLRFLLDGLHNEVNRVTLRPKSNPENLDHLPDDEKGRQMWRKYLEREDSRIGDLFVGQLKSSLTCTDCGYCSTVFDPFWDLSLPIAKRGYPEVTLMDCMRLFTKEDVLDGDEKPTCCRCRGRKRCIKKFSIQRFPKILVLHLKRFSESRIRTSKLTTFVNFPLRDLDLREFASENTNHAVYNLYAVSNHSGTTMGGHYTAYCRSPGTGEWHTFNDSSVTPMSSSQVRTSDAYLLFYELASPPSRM

Assay [7] is described as follows: qHTS for Inhibitors of the vitamin D receptor (VDR): Hit Validation using a Texas Red Assay (AID 602201). Also: potency is read from the fitted curve at half-maximal effect. In short, it runs like this:
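Fluorescence polarization (Ex 595/Em 615 nm) of Texas Red (7 nM) with 1.5 uM VDR-LBD and LG19078 (final concentrations). Compounds were incubated for 2 hours at room temperature.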

Molecules are shown by their SMILES. Inconclusive results are not listed. A call without a number means that no potency is given here. Active and inactive are the calls of the source. Unless noted, calls follow the shape of the dose curve; as a rule, active = well fitted curve in the direction sought with a large enough effect; inconclusive = small, poorly fitted or top-dose-only effect, or another doubt; inactive = no such curve, though single readings can be large; an effect the other way counts as inactive or inconclusive.

Chain of Cytochrome P450 3A4 (Homo sapiens) (P08684 whole entry, looked up): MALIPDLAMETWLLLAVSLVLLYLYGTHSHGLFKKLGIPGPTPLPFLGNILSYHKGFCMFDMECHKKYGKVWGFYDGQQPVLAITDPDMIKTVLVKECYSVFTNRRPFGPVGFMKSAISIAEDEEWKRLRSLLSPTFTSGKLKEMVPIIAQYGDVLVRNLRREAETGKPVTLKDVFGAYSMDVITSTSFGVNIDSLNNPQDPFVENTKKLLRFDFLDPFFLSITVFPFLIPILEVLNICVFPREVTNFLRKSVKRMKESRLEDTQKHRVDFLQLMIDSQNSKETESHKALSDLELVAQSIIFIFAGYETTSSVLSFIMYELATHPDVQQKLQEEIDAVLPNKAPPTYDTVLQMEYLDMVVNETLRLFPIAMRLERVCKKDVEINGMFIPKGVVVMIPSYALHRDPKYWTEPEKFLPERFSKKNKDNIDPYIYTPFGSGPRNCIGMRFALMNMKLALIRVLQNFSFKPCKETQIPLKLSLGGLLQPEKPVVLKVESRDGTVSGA
Chain of Calcium and integrin-binding protein 1 (Homo sapiens) (Q99828 whole entry, looked up): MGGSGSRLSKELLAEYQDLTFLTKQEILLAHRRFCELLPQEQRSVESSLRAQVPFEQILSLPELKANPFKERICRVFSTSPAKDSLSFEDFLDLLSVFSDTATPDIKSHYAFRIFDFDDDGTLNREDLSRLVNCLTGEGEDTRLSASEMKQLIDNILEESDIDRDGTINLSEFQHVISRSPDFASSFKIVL

For `CCCCNc1nc(C)nc2c1nc(C)n2CCC`, the result in assay [1] was inactive. Moreover, the Potency result in assay [2] and in assay [3] was “inactive” in each case.

On to `CCCn1c(-c2ccc(F)cc2)nc2c(NCC3CCCN3CC)nc(C)nc21` (stereo not given), for which the outcome in assay [1] was inactive. Moreover, the Potency entry in assay [2] and in assay [3] was “inactive” throughout.

As for `CCCn1c(C)nc2c(NC(C)CCCN(CC)CC)nc(C)nc21` (stereo not given), in assay [1], the outcome was inactive. Moreover, the Potency entry in assay [2] and in assay [3] was “inactive” each time.

Regarding `CCCn1c(-c2ccc(F)cc2)nc2c(N3CCN(Cc4nc(OC)cc(OC)n4)CC3)nc(C)nc21`, the molecule was classed as inactive in assay [1]. Besides, the Potency result in assay [2] and in assay [3] was “inactive” each time.

Turning to `Cc1ccc(NC(=O)c2ccncc2NS(=O)(=O)c2ccc(C)cc2)cc1`, the molecule was classed as inactive in assay [4]. Moreover, the Potency entry in assay [5] and in assay [3] was “inactive” each time.

With `Cc1ccc(S(=O)(=O)n2cc(C(=O)Nc3ccc(-c4ccccc4)cc3)c3ccccc32)cc1`, the call in assay [4] was inactive. Also, the Potency entry in assay [5] and in assay [3] was “inactive” in each case. Also, in assay [6], the Potency was 21.7 µM (active).

As to `CCCCNc1nc(C)nc2c1nc(-c1ccccc1)n2CCCN(C)C`, the result in assay [1] was inactive. Besides, the Potency entry in assay [2] and in assay [3] was “inactive” throughout.

Consider `Cc1ccc(-c2cc(C(=O)Nc3ccccc3)c3ccccc3n2)cc1C`, for which, in assay [4], the call was inactive. In addition, the Potency result in assay [5] and in assay [3] was “inactive” in each case. The Potency in assay [6] is 24.3 µM (active).

As for `O=C(CSc1nc2ccc(S(=O)(=O)N3CCOCC3)cc2[nH]1)N1CCOCC1`, the Potency result in assay [7] and in assay [3] was “inactive” in each case.

Consider `COc1cccc(NC(=O)c2cc(-c3ccc(C)c(C)c3)nc3ccccc23)c1`, for which, in assay [4], the molecule was classed as inactive. Also, the Potency entry in assay [5] and in assay [3] was “inactive” each time. The Potency in assay [6] was 9.68 µM (active).

Consider `CCCCNc1nc(C)nc2c1nc(-c1ccccc1)n2CC1CCN(C)CC1`, for which the molecule was classed as inactive in assay [1]. Moreover, the Potency entry in assay [2] and in assay [3] was “inactive” throughout.

As to `Cc1cccc(NC(=O)c2cc(-c3ccc(C)c(C)c3)nc3ccccc23)c1`, in assay [4], the outcome was inactive. The Potency entry in assay [5], in assay [6] and in assay [3] was “inactive” throughout.

For `CC1CC1C(=O)Nc1ccc([S+](=O)([O-])Nc2nccs2)cc1` (stereo not given), the molecule was classed as inactive in assay [4]. For the same molecule, the Potency entry in assay [5], in assay [6] and in assay [3] was “inactive” each time.

Turning to `O=S(=O)(Nc1ccc(S(=O)(=O)Nc2nccs2)cc1)c1ccc2ccccc2c1`, in assay [4], the result was inactive. For the same molecule, the Potency entry in assay [5] and in assay [3] was “inactive” in each case.

`Cc1ccc(S(=O)(=O)Nc2cnccc2C(=O)NCc2ccccc2)cc1`: the molecule was called inactive in assay [4]. For the same molecule, the Potency entry in assay [5] and in assay [3] was “inactive” each time.

With `Cc1ccc(-c2cc(C(=O)N3CCCCC3)c3ccccc3n2)cc1C`, the result in assay [4] was inactive. Also, the Potency entry in assay [5] and in assay [3] was “inactive” each time. In addition, the Potency in assay [6] was 24.3 µM (active).

For the molecule `COc1ccc(C(=O)Nc2nc(-c3ccccc3)cs2)c(OC)c1`, the call in assay [4] was inactive. In addition, the Potency result in assay [5] and in assay [3] was “inactive” each time.

For the molecule `COCCN(CCOC)c1nc(C)nc2c1nc(-c1ccccc1)n2CCN(C)C`, the molecule was called inactive in assay [1]. Besides, the Potency result in assay [2] and in assay [3] was “inactive” each time.

Take `O=C(Cc1ccccc1)Nc1sc2c(c1C(=O)Nc1ccc(Cl)cc1)CCCC2`: in assay [7], the Potency is 4.47 µM (active). In assay [3], the Potency entry was “inactive”.

In the case of `O=c1[nH]c(CCl)nc2sc3c(c12)CCC3`, the molecule was called inactive in assay [4]. In addition, the Potency in assay [5] was 14.8 µM (active). Also, the Potency entry in assay [6] and in assay [3] was “inactive” each time.

Take `Cc1ccc(S(=O)(=O)NCC(=O)Nc2nc(-c3ccccc3)cs2)cc1`: in assay [4], the molecule was classed as inactive. The Potency entry in assay [5] and in assay [3] was “inactive” throughout. Further, the Potency in assay [6] was 19.3 µM (active).

For `COc1ccc(NC(=O)c2cc(-c3ccc(C)c(C)c3)nc3ccccc23)cc1`, the call in assay [4] was inactive. In addition, the Potency result in assay [5] and in assay [3] was “inactive” throughout.

On to `CCCn1c(C)nc2c(NCCCCN(CC)CC)nc(C)nc21`, for which, in assay [1], the result was inactive. In addition, the Potency result in assay [2] and in assay [3] was “inactive” throughout.

Turning to `O=C(Nc1ccc(S(=O)(=O)Nc2nccs2)cc1)C1CC(OCc2ccccc2)C1` (stereo not given), in assay [4], the molecule was classed as inactive. In addition, the Potency entry in assay [5] and in assay [3] was “inactive” each time.

For `O=C(Nc1ccc(S(=O)(=O)Nc2nc(-c3ccccc3)cs2)cc1)c1ccc2ccccc2c1`, the call in assay [4] was inactive. Besides, the Potency entry in assay [5] and in assay [3] was “inactive” each time. Moreover, the Potency in assay [6] was 2.43 µM (active).

`O=c1[nH]c(CN2CCOCC2)nc2sc3c(c12)CCC3`: the molecule was classed as inactive in assay [4]. The Potency result in assay [5], in assay [6] and in assay [3] was “inactive” each time.

Take `COCCN(CCOC)c1nc(C)nc2c1nc(-c1ccccc1)n2CCN1CCCC1`: the result in assay [1] was inactive. In addition, the Potency result in assay [2] and in assay [3] was “inactive” each time.

In the case of `O=C(Nc1ccc([S+](=O)([O-])Nc2nccs2)cc1)c1ccccn1`, in assay [4], the result was inactive. The Potency entry in assay [5], in assay [6] and in assay [3] was “inactive” each time.

Regarding `CCCCNc1nc(C)nc2c1nc(-c1ccccc1)n2CCN(C)C`, the result in assay [1] was inactive. Further, the Potency entry in assay [2] and in assay [3] was “inactive” in each case.

Consider `CC1CCC(C(=O)Nc2ccc([S+](=O)([O-])Nc3nccs3)cc2)CC1` (stereo not given), for which the molecule was classed as inactive in assay [4]. Moreover, the Potency entry in assay [5], in assay [6] and in assay [3] was “inactive” throughout.
